The supplement of paper PMC9402605
± gives the standard deviation of the averaged measurements.

Tested on: Caenorhabditis elegans N2
Assay: egg-laying rate relative to DMSO control (serotonin + nicotine background) (fraction of control); higher = more egg-laying
Details: background: 12.3 mM serotonin + 7.7 mM nicotine; 60 µM; 1 h
Experimental: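 About 20 young-adult wild-type C. elegans (N2) per well in 96-well plates were exposed to 60 uM compound for 1 h at room temperature, either in M9 buffer (to find stimulators) or in 12.3 mM serotonin + 7.7 mM nicotine (NS, to find inhibitors). Eggs per worm per hour were counted by automated imaging and normalised to the mean of proximal DMSO control wells. Values average the primary screen and two retests of the worm-active (wactive) Egl modulators.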

`CCCCOC(=O)Nc1ccc([N+](=O)[O-])cc1` [wact-419] and `O=C(Nc1cccc(Cl)c1)N1CCN(c2ccc([N+](=O)[O-])cc2)CC1` [wact-31] are within error of each other in egg-laying rate: 0.733 ± 0.18 for the first, 1.03 ± 0.29 for the second.

First: O=C(Nc1ccc(I)cc1)c1ccco1 [wact-27]
Second: Cc1ccccc1C(=O)NCCc1ccccc1 [wact-406]
The egg-laying rate of the first is higher: 0.759 ± 0.099 for the first, 0.394 ± 0.22 for the second.

`Fc1ccc(-c2cn3ccsc3n2)cc1` [wact-433] and `Clc1ccc(-c2cn3ccsc3n2)cc1` [wact-1] are within error of each other in egg-laying rate: 0.471 ± 0.016 for the first, 0.584 ± 0.24 for the second.

First: Cc1ccc(-c2cnc(-c3ccncc3)o2)cc1 [wact-23]
Second: Ic1cccc(-c2nnc(-c3ccccc3)o2)c1 [wact-51]
The egg-laying rate of the first is lower: 0.55 ± 0.19 for the first, 0.995 ± 0.094 for the second.

`O=[N+]([O-])c1ccc(N2CCN(CC3CCCCC3)CC2)cc1` [wact-45] and `O=[N+]([O-])c1ccc(N2CCN(CC3CC=CCC3)CC2)cc1` (stereo not given) [wact-47] are within error of each other in egg-laying rate: 0.994 ± 0.16 for the first, 1.13 ± 0.076 for the second.

`Cc1ccn2cc(-c3ccc(F)cc3)nc2c1` [wact-436] and `CCc1ccc(-c2cn3ccsc3n2)cc1` [wact-434] are within error of each other in egg-laying rate: 0.478 ± 0.25 for the first, 0.474 ± 0.18 for the second.

`c1csc(-c2cnc3ccccc3n2)c1` [wact-21] and `Brc1cccc(-c2cn3ccccc3n2)c1` [wact-435] are within error of each other in egg-laying rate: 0.816 ± 0.081 for the first, 0.712 ± 0.25 for the second.

`O=[N+]([O-])c1ccc(CSc2ccc(Cl)cc2)cc1` [wact-3] and `O=[N+]([O-])c1ccc(-n2ccc3ccccc32)cc1` [wact-213] are within error of each other in egg-laying rate: 0.473 ± 0.36 for the first, 0.444 ± 0.061 for the second.

`c1ccc(CSc2nnc(-c3ccccc3)o2)cc1` [wact-38] and `CCSc1nnc(-c2ccc(Cl)cc2Cl)o1` [wact-4] are within error of each other in egg-laying rate: 0.966 ± 0.24 for the first, 0.795 ± 0.052 for the second.

`CCC1CCC(N2CCN(c3ccc([N+](=O)[O-])cc3)CC2)CC1` (stereo not given) [wact-6] and `O=[N+]([O-])c1ccc(N2CCN(CC3CC4C=CC3C4)CC2)cc1` (stereo not given) [wact-46] are within error of each other in egg-laying rate: 0.999 ± 0.56 for the first, 1.34 ± 0.22 for the second.

Compared with `COc1ccc(C=Cc2ccccn2)cc1` [wact-622], `CCOc1ccc(C(=O)c2cccs2)cc1` [wact-471] is higher in egg-laying rate: 0.373 ± 0.18 for the first, 1.02 ± 0.22 for the second.

`Cc1ccccc1C(=O)NCCSC1CCCCC1` [wact-494] and `O=[N+]([O-])c1ccc(N2CCc3ccccc3C2)nc1` [wact-421] are within error of each other in egg-laying rate: 0.524 ± 0.2 for the first, 0.435 ± 0.099 for the second.

`O=C1CC(N2CCN(c3ccc([N+](=O)[O-])cc3)CC2)C(=O)N1c1ccccc1F` (stereo not given) [wact-56] showed an egg-laying rate of 1.06 ± 0.17.
